“And” between values parts separate entries of the source, which are not always exact repeats. Equal values may be shown once. Results filed as inconclusive are left out. Where a call stands in place of a potency, no number is given. More than one record can exist for a structure, and the calls need not agree. The source made the active and inactive calls. Calls come from the whole dose curve; as a rule, active = well fitted activation curve with a large enough effect in the repeat runs; inconclusive = weak or mixed curves; inactive = flat fitted curve, though single readings scatter.
Experiment: A CellTox Green Cytotoxicity Assay to monitor cytotoxicity in HepG2 cells - 32 hour (AID 1224883); note: nearly all actives have a fitted effect of over 50% in size
Settings: CellTox Green fluorescence; series mostly up to 76.8 µM
From the text: National Center for Advancing Translational Sciences [NCATS]
NIH Chemical Genomics Center [NCGC]
U.S. Environmental Protection Agency [EPA]
National Institutes of Environmental Health Sciences [NIEHS]
National Toxicology Program [NTP]
Cell-based models are critical for drug discovery. Determining the natural cytotoxic effects resulting from test compounds is an essential research activity. A CellTox Green Cytotoxicity Assay to monitor cytotoxicity in real time of continues cell culture during 40 hours of the compound treatment was used to screen Tox21 10K library compounds in HepG2 cells. CellTox Green Cytotoxicity Assay is a nonlytic, homogeneous, biofluorescent method to measure cytotoxicity in cell culture after experimental manipulation. The assay system uses a proprietary asymmetric cyanine dye that is excluded from viable cells but preferentially stains the dead cell's DNA. […] Viable cells produce no appreciable increases in fluorescence. Therefore, the fluorescence signal produced by the binding interaction with dead cell DNA is proportional to cytotoxicity.
The mixture of HepG2 cell suspension and reagents were dispensed at 600cells/6 ul/well in 1536-well tissue culture treated black solid bottom plates using a Multidrop dispenser. After the assay plates were incubated at a 37 C/5% CO2 incubator for 5 hours, 23 nL of compounds dissolved in DMSO, positive and negative controls was transferred to the assay plate by a pintool work station. The plates were incubated at 37 C for 40 hours. The fluorescence intensity were measured at 0h, 8h, 16h, 24h, 32h and 40h time points using ViewLux plate reader during compound treatment.
For `CCNc1nc(NC(C)C)nc(SC)n1`, the Potency was “inactive”.
With `Cn1cc(-c2ccccc2)c(=O)c(-c2cccc(C(F)(F)F)c2)c1` the Potency was “inactive”.
With `CCCCOC(=O)c1ccccc1C(=O)OCCCC` the Potency was “inactive”.
With `CN(C)N=O` the Potency was “inactive”.
With `CC1OC(C)OC(C)O1` (stereo not given) the Potency was “inactive”.
With `OCCN(CCO)CCO` the Potency was “inactive”.
In the case of `CCCCN(CCCC)SN(C)C(=O)Oc1cccc2c1OC(C)(C)C2`, the Potency was “inactive”.
In the case of `O=C(O)c1ccccn1`, the Potency was “inactive”.
For `CCC[CH2][Sn]([Cl])([Cl])[Cl]`, the Potency was “inactive”.
With `COP(N)(=O)SC` (stereo not given) the Potency was “inactive”.
With `CN=C=S` the Potency was “inactive”.
With `c1ccc(-c2ccccc2)cc1` the Potency was “inactive”.
With `Nc1ccccc1C(=O)O` the Potency was “inactive”.
For `CC(C)(C)OOC(C)(C)C`, the Potency was “inactive”.
In the case of `O=S(=O)(c1ccc(O)cc1)c1ccc(O)cc1`, the Potency was “inactive”.
With `ClCc1cccnc1` the Potency was “inactive”.
With `Clc1ccccc1Cl` the Potency was “inactive”.
In the case of `O=S(=O)(c1ccc(Cl)cc1)c1cc(Cl)c(Cl)cc1Cl`, the Potency was “inactive”.
With `CN(C)[C@@H]1C(=O)C(C(N)=O)=C(O)[C@@]2(O)C(=O)C3=C(O)c4c(O)cccc4[C@@](C)(O)[C@H]3C[C@@H]12` the Potency was “inactive”.
With `CC(C)OC(=O)Nc1ccccc1` the Potency was “inactive”.
For `O=c1n(Cl)c(=O)n(Cl)c(=O)n1Cl`, the Potency was “inactive”.
With `COc1ccc2c3c1O[C@H]1[C@@H](O)C=C[C@H]4[C@@H](C2)N(C)CC[C@@]341` the Potency was “inactive”.
For `CCCCCCCCCl`, the Potency was “inactive”.
With `COC(=O)c1ccccc1C(=O)OC` the Potency was “inactive”.
In the case of `Nc1ccc(Cc2ccc(N)cc2)cc1`, the Potency was “inactive”.
With `CCc1cccc(C)c1N(C(=O)CCl)C(C)COC` (stereo not given) the Potency was “inactive”.
With `CC(C)C1(C)N=C(c2nc3ccccc3cc2C(=O)O)NC1=O` (stereo not given) the Potency was “inactive”.
With `Cc1ccccc1O` the Potency was “inactive”.
For `CC(NC(C)(C)C)C(=O)c1cccc(Cl)c1` (stereo not given), the Potency was “inactive”.
In the case of `C1CN2CCN1CC2`, the Potency was “inactive and 21.9 µM (active)”.
With `c1cc2c3c(cccc3c1)CC2` the Potency was “inactive”.
With `CCOP(=S)(OCC)Oc1cnc2ccccc2n1` the Potency was “inactive”.
In the case of `CCC[N+](=O)[O-]`, the Potency was 21.5 µM (active) and inactive.
For `CCOC(=O)c1ccccc1C(=O)OCC`, the Potency was “inactive”.
With `CN(N=O)c1ccccc1` the Potency was “inactive”.
With `CCCN(CCC)N=O` the Potency was “inactive”.
In the case of `c1ccc(OP(Oc2ccccc2)Oc2ccccc2)cc1`, the Potency was “inactive”.
With `CC(Oc1ccc(Cl)cc1Cl)C(=O)O` (stereo not given) the Potency was “inactive”.
For `C#CCN(C)[C@H](C)Cc1ccccc1`, the Potency was “inactive”.
For `CC(C)NC(=O)N1CC(=O)N(c2cc(Cl)cc(Cl)c2)C1=O`, the Potency was “inactive”.

Reference: PubChem BioAssay (Tox21)
Potency is the fitted concentration of half-maximal effect.
